# According to PubChem BioAssay (NCI):
# This is part of a sample that, as a whole, favours compounds with a hit. Of some 79,000 tested, about 15% had one in any assay. A number with no mark means an inactive call. Activity calls are given as the source filed them. No stated cut-off is given here; in the data, active means growth inhibition above about 70%; inactive means the rest.
# How the values were obtained:
# [1] = NCI Yeast Anticancer Drug Screen. Data for the rad52 strain (AID 147);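 further: 0% = growth of vehicle-treated control cultures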; conditions: S. cerevisiae rad52 mutant growth inhibition, active compounds read high
# In short: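 Compounds are applied to a genetically defined yeast strain lacking normal DNA damage repair, and inhibition of growth is expressed relative to cultures given vehicle only.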
# [2] = NCI Yeast Anticancer Drug Screen. Data for the wt1 strain (AID 149);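 further: 0% = growth of vehicle-treated wt1 cultures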; conditions: S. cerevisiae wt1 strain (SPY 50644) growth inhibition, active compounds read high
# In short: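 Measured: growth of wt1 yeast under compound versus vehicle treatment, reported as inhibition.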
# [3] = NCI Yeast Anticancer Drug Screen. Data for the rad50EPP+ strain (AID 151);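 further: 0% = growth of vehicle-treated control cultures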; conditions: S. cerevisiae rad50 mutant strain, active compounds read high
# In short: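 Compounds were applied to the rad50EPP+ yeast strain, which bears a defined DNA repair alteration, and growth inhibition was determined relative to vehicle-treated cultures.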
# [4] = NCI Yeast Anticancer Drug Screen. Data for the mgt1 strain (AID 153); conditions: S. cerevisiae mgt1 mutant growth inhibition, active compounds read high
# In short: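 Strain: mgt1 yeast, one of a set carrying defined DNA damage repair or cell cycle control alterations. Compound-treated growth compared with vehicle.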
# [5] = NCI Yeast Anticancer Drug Screen. Data for the rad50 strain (AID 155);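 further: 0% = growth of vehicle-only cultures of the same strain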; conditions: S. cerevisiae rad50 strain growth inhibition, active compounds read high
# In short: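 Growth of the mutant yeast was measured after compound exposure and referenced to vehicle-treated cultures.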
# [6] = NCI Yeast Anticancer Drug Screen. Data for the mec2-1 strain (AID 157); conditions: S. cerevisiae mec2-1 strain, active compounds read high
# In short: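 Strain: mec2-1 (DNA repair/cell cycle alteration). Compound exposure, then growth measured; inhibition expressed relative to vehicle.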
# [7] = NCI Yeast Anticancer Drug Screen. Data for the sgs1 mgt1 strain (AID 161);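 further: 0% = growth of cultures given vehicle only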; conditions: S. cerevisiae sgs1 mgt1 strain, active compounds read high
# In short: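 Test agents were incubated with a DNA-repair-mutant yeast strain. Growth was then read and compared against vehicle-treated controls.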
# [8] = NCI Yeast Anticancer Drug Screen. Data for the CLN2oe strain (AID 163);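 further: 0% = growth of vehicle-only control cultures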; conditions: S. cerevisiae CLN2oe strain, active compounds read high
# In short: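 Growth of a genetically modified yeast strain is measured after compound exposure and compared with cultures given vehicle alone.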
# [9] = NCI Yeast Anticancer Drug Screen. Data for the cln2 rad14 strain (AID 165);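 further: 0% = growth equal to vehicle treated cultures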; conditions: S. cerevisiae cln2 rad14 strain, active compounds read high
# In short: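 Compounds are applied to the cln2 rad14 yeast strain, and growth is then compared with that of vehicle-treated cultures to give inhibition.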
# [10] = NCI Yeast Anticancer Drug Screen. Data for the bub3 strain (AID 167); conditions: S. cerevisiae bub3 mutant strain, active compounds read high
# In short: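 Whole-cell yeast assay. The mutant strain was incubated with compounds, and growth inhibition was determined by comparison with vehicle-treated cells.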
# [11] = NCI Yeast Anticancer Drug Screen. Data for the wt2 strain (AID 169);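 further: 0% = growth of vehicle-treated yeast cultures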; conditions: S. cerevisiae wt2 strain growth inhibition, active compounds read high
# In short: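 This strain belongs to a panel of yeast strains with defined genetic alterations in DNA damage repair or cell cycle control. Compounds are applied, and growth inhibition is measured against vehicle-treated cultures.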
# [12] = NCI Yeast Anticancer Drug Screen. Data for the mlh1 strain (AID 171);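 further: 0% = growth of vehicle-treated control cultures of the same strain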; conditions: S. cerevisiae mlh1 strain growth inhibition, active compounds read high
# In short: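 Growth of the mutant yeast strain after compound exposure, expressed as inhibition relative to vehicle-only controls.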
# [13] = NCI Yeast Anticancer Drug Screen. Data for the sgs1 strain (AID 173);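 further: 0% = growth of vehicle-only control cultures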; conditions: S. cerevisiae sgs1 mutant, active compounds read high
# In short: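 Growth of a yeast strain bearing a defined genetic alteration is measured after compound treatment. Inhibition is expressed relative to vehicle-only controls.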
# [14] = NCI Yeast Anticancer Drug Screen. Data for the mlh1 rad18 strain (AID 175); conditions: S. cerevisiae mlh1 rad18 strain growth inhibition, active compounds read high
# In short: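 Read-out is yeast growth inhibition, calculated against vehicle-only controls. The compound was applied to a strain engineered with DNA damage repair alterations.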
# [15] = NCI Yeast Anticancer Drug Screen. Data for the rad18 strain (AID 177); conditions: S. cerevisiae rad18 mutant growth inhibition, active compounds read high
# In short: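 Growth of the mutant yeast strain after compound exposure, normalised to vehicle-only cultures.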
# [16] = at 5.0 µM (retest, dose inferred, filed as 0.5)
# [17] = at 50.0 µM (retest, dose inferred, filed as 5.0)
smiles,measurement,setting,value
Cc1cc(C)c(NC(=S)NC(=O)c2ccccc2)cc1C,growth inhibition,[1]; at 1.2 µM,-33%
same,growth inhibition,[1]; at 3.7 µM,-58%
same,growth inhibition,[1]; at 11.0 µM,-54%
same,growth inhibition,[1]; at 33.0 µM,-41%
same,growth inhibition,[1]; at 100.0 µM,-44%
same,growth inhibition,[2]; at 1.2 µM,-46%
same,growth inhibition,[2]; at 3.7 µM,-29%
same,growth inhibition,[2]; at 11.0 µM,-39%
same,growth inhibition,[2]; at 33.0 µM,-17%
same,growth inhibition,[2]; at 100.0 µM,-14%
same,growth inhibition,[3]; at 1.2 µM,-44%
same,growth inhibition,[3]; at 3.7 µM,-41%
same,growth inhibition,[3]; at 11.0 µM,-25%
same,growth inhibition,[3]; at 33.0 µM,-18%
same,growth inhibition,[3]; at 100.0 µM,-5%
same,growth inhibition,[4]; at 1.2 µM,-57%
same,growth inhibition,[4]; at 3.7 µM,-54%
same,growth inhibition,[4]; at 11.0 µM,-25%
same,growth inhibition,[4]; at 33.0 µM,26%
same,growth inhibition,[4]; at 100.0 µM,37%
same,growth inhibition,[5]; at 1.2 µM,-50%
same,growth inhibition,[5]; at 3.7 µM,-52%
same,growth inhibition,[5]; [16],-13%
same,growth inhibition,[5]; at 11.0 µM,-52%
same,growth inhibition,[5]; at 33.0 µM,-39%
same,growth inhibition,[5]; [17],-4%
same,growth inhibition,[5]; at 50.0 µM,18.4%
same,growth inhibition,[5]; at 100.0 µM,-21%
same,growth inhibition,[6]; at 1.2 µM,-41%
same,growth inhibition,[6]; at 3.7 µM,-61%
same,growth inhibition,[6]; [16],-16%
same,growth inhibition,[6]; at 11.0 µM,-49%
same,growth inhibition,[6]; at 33.0 µM,-46%
same,growth inhibition,[6]; [17],4%
same,growth inhibition,[6]; at 50.0 µM,-0.25%
same,growth inhibition,[6]; at 100.0 µM,-11%
same,growth inhibition,[7]; [16],-7%
same,growth inhibition,[7]; [17],41%
same,growth inhibition,[7]; at 50.0 µM,25.3%
same,growth inhibition,[8]; at 1.2 µM,-63%
same,growth inhibition,[8]; at 3.7 µM,-78%
same,growth inhibition,[8]; at 11.0 µM,-58%
same,growth inhibition,[8]; at 33.0 µM,-64%
same,growth inhibition,[8]; at 100.0 µM,-57%
same,growth inhibition,[9]; [16],-4%
same,growth inhibition,[9]; [17],15%
same,growth inhibition,[9]; at 50.0 µM,2.25%
same,growth inhibition,[10]; at 1.2 µM,-21%
same,growth inhibition,[10]; at 3.7 µM,-17%
same,growth inhibition,[10]; [16],8%
same,growth inhibition,[10]; at 11.0 µM,38%
same,growth inhibition,[10]; at 33.0 µM,65%
same,growth inhibition,[10]; [17],79% (active)
same,growth inhibition,[10]; at 50.0 µM,49.6%
same,growth inhibition,[10]; at 100.0 µM,62%
same,growth inhibition,[11]; at 1.2 µM,-43%
same,growth inhibition,[11]; at 3.7 µM,-49%
same,growth inhibition,[11]; at 11.0 µM,-43%
same,growth inhibition,[11]; at 33.0 µM,-4%
same,growth inhibition,[11]; at 100.0 µM,22%
same,growth inhibition,[12]; at 1.2 µM,-34%
same,growth inhibition,[12]; at 3.7 µM,-20%
same,growth inhibition,[12]; at 11.0 µM,-7%
same,growth inhibition,[12]; at 33.0 µM,34%
same,growth inhibition,[12]; at 100.0 µM,32%
same,growth inhibition,[13]; at 1.2 µM,-62%
same,growth inhibition,[13]; at 3.7 µM,-54%
same,growth inhibition,[13]; at 11.0 µM,-45%
same,growth inhibition,[13]; at 33.0 µM,-3%
same,growth inhibition,[13]; at 100.0 µM,-1%
same,growth inhibition,[14]; [16],-37%
same,growth inhibition,[14]; [17],-12%
same,growth inhibition,[14]; at 50.0 µM,8.65%
same,growth inhibition,[15]; at 1.2 µM,-75%
same,growth inhibition,[15]; at 3.7 µM,-62%
same,growth inhibition,[15]; at 11.0 µM,-73%
same,growth inhibition,[15]; at 33.0 µM,-41%
same,growth inhibition,[15]; at 100.0 µM,-46%
